Only a selection was taken, and hits are over-represented in it overall.
FBPA Giardia inh: qHTS Assay for Inhibitors of Fructose-1,6-bisphosphate Aldolase from Giardia Lamblia. A8B2U2. purified Giardia FBPA. Potency, µM (top dose mostly 59.6 µM), inactives show top-dose activity, negative = inhibition, hits mostly inhibitors. actives 0.71% (n = 290,000); note: potency is the fitted concentration of half-maximal effect; % is set by controls: 0 for no effect and ±100 for the full control effect; nearly all actives have a fitted effect of over 55% in size
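40 nM FBPA preincubated 10 min at RT with compound (up to 57.5 uM final), then substrate plus GAPDH/TPI/NAD/arsenate coupling and diaphorase/resazurin added. Fluorescence read after 20 min at RT, 525/598 nm.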
Shiga toxin inh: A qHTS for Small Molecule Inhibitors of Shiga Toxin; inhibition, % at 38.7 µM; actives 9.2% (n = 290,000); Vero cells, Shiga toxin protein synthesis inhibition reporter; AID 2315, 2010; in the data active = inhibition mostly above about 28%, no sharp cut-off; inactive = mostly below about 43%; note: 0% is about no effect
CHX counter: Cycloheximide Counterscreen for Small Molecule Inhibitors of Shiga Toxin | cell reporter, cycloheximide protein synthesis inhibition counterscreen | max response, % | actives 12% (n = 300,000); in the data active = max response mostly above about 13%, no sharp cut-off; inactive = mostly below about 14%; note: read at 38.3 µM for the half of the compounds with a filed dose; 0% is about no effect
TbPYK inhibitor: qHTS of Trypanosoma Brucei Inhibitors. pyruvate kinase (Trypanosoma brucei), Q57TT1. Potency, µM (highest dose often 76.8 µM), for the others: at the highest dose activity, negative = inhibition, actives largely listed as inhibitors. AID 624173, 2012. actives 0.12% (n = 410,000). TbPYK enzyme, Kinase-Glo Plus ATP luminescence, 45 min; note: potency is the fitted concentration of half-maximal effect; % is set by controls: 0 for no effect and ±100 for the full control effect; nearly all actives have a fitted effect of over 50% in size
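ADP (130 uM final) triggers the TbPYK reaction after compound addition; incubation is 45 min at room temperature. Kinase-Glo Plus is then added and luminescence imaged. Normalized data are fitted to concentration-effect curves.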
LmPK inhibitor: qHTS Assay for Inhibitors of Leishmania Mexicana Pyruvate Kinase (LmPK) | Q27686 | purified LmPK, Kinase-Glo ATP luminescence, 1 h | Potency, µM (highest dose often 57.5 µM), for the others: top-dose activity change, negative = inhibition, hits mostly inhibitors | actives 0.37% (n = 290,000) | AID 1721, 2009; note: potency is the fitted concentration of half-maximal effect; % is set by controls: 0 for no effect and ±100 for the full control effect
Target sequence (Q27686 whole entry, looked up): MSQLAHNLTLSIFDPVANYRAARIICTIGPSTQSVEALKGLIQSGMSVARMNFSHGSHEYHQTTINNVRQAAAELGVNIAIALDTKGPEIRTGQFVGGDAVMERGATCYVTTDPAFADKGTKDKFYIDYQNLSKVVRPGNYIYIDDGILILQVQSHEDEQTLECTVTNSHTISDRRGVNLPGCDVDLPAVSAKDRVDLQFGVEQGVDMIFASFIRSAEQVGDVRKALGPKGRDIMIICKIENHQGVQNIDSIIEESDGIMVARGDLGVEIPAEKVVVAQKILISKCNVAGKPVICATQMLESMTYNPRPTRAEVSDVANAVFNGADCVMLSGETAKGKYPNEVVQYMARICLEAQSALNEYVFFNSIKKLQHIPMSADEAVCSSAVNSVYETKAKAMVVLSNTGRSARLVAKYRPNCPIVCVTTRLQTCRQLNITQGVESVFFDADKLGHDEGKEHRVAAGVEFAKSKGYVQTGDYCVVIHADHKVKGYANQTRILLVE
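qHTS format; LmPK 0.1 nM; substrates PEP 0.5 mM and ADP 0.1 mM. One-hour room-temperature incubation, then coupled luciferase luminescence; 0.5 nM enzyme wells mark activation.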
Sm TGR inh: qHTS Assay for the Inhibitors of Schistosoma Mansoni Peroxiredoxins. actives 3% (n = 360,000). Schistosoma mansoni thioredoxin glutathione reductase (TGR), Q962Y6. Potency, µM (series often up to 114 µM), for inactives: at the highest dose activity change, negative = inhibition, actives largely listed as inhibitors. AID 485364, 2010. purified TGR, DTNB reduction, TNB absorbance 405 nm; note: potency is the fitted concentration of half-maximal effect; % is set by controls: 0 for no effect and ±100 for the full control effect; nearly all actives have a fitted effect of over 60% in size
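First, TGR (20 nM dispensed) and NADPH were mixed with compound. Second, a 15 min room-temperature incubation followed. Third, further NADPH and then DTNB were added to start the reaction. Finally, TNB absorbance was monitored kinetically.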
* marks the source's active call; other numbers are inactive results; ? = inconclusive; . = no result given; + = active, no number; [ ] = dose if it differs, or a comment. Unless noted, calls come from the whole dose curve; as a rule, active = well fitted curve in the direction sought with a large enough effect; inconclusive = small, poorly fitted or top-dose-only effect, or another doubt; inactive = no such curve, though single readings can be large; an effect the other way counts as inactive or inconclusive.

SMILES	FBPA Giardia inh	Shiga toxin inh	CHX counter	TbPYK inhibitor	LmPK inhibitor	Sm TGR inh
O=S(=O)(NCC(c1ccco1)S(=O)(=O)c1cccs1)c1ccccc1 (stereo not drawn)	.	.	.	1%	.	0.2µM*
COc1cccc(C2=NNC(=NCc3ccccc3)SC2)c1	-1%	47*	41*	-10%	1%	-30%
Cc1ccc(S(=O)(=O)SCCCSS(=O)(=O)c2ccc(C)cc2)cc1	.	.	.	4µM*	.	.
C=CCNc1nc(Cl)nc(Nc2ccccc2)n1	3%	40*	22*	1%	0%	2%
Cc1ccc(NC(=O)CC2Nc3cccc4cccc(c34)NC2=O)cc1 (stereo not drawn)	.	.	.	-1%	.	40µM*
O=C(c1ccc2c3n(nc2c1)-c1ccccc1CO3)N1CCCCC1	0%	80*	29*	?	6.3µM*	-2%
CCCNC(=O)c1ccc2nc(-c3ccccc3)c(-c3ccccc3)nc2c1	-3%	-3	-3	3%	-4%	-12%
CCN(CC)c1ccc2cc(-c3nc(-c4ccc(OC)cc4)cs3)c(=O)oc2c1	6%	2	-2	-2%	-3%	-2%
CCC(=O)N1CCC2(CC1)Oc1ccc(F)cc1C(=O)C21CC(c2ccccc2)=NO1 (stereo not drawn)	4%	-5	-5	3%	-1%	50µM*
CCn1nc(C(=O)N2CCc3ccccc32)c2ccccc2c1=O	.	.	.	4%	.	1%
Cc1ccc(NC(=O)C2Cc3ccccc3O/C2=N\O)cc1C (stereo not drawn)	3%	74*	49*	-3%	-4%	-15%
Cc1c2cnn(CC(=O)NCCc3ccccc3)c(=O)c2c(C)n1Cc1ccccc1	.	.	.	-6%	.	10%
O=C1C[C@H](c2ccccc2)Oc2cc(O)cc(O)c21	2%	.	.	.	.	.
CC(=O)C1CCC2C3CCC4=CC(=O)CCC4(C)C3(F)C(O)CC12C (stereo not drawn)	.	.	.	2%	.	.
COCCCNC(=O)/C=C/c1ccc(Cl)cc1	1%	50*	21*	-9%	8%	1%
C/C(=N\N1CCN(c2ccccc2)CC1)c1ccc(O)cc1	-1%	45*	24*	4%	8%	1%
CCCC(=O)NC(Nc1c(C)n(C)n(-c2ccccc2)c1=O)C(Cl)(Cl)Cl (stereo not drawn)	6%	-4	-4	0%	-2%	.
O=C(OCc1ccc(F)cc1)c1cc2ccccc2cc1O	2%	15	8.6*	-6%	-4%	-16%
O=C(/C(C=Nc1ccc(F)cc1)=C(/O)c1ccco1)C(F)(F)F	2%	62*	60*	-5%	-11%	-22%
O=[N+]([O-])c1c(Nc2cccc(O)c2)cc(Cl)c2nonc12	0%	.	-10	8%	5%	0.35µM*
C/C(=N\NC(=O)CNC(=O)c1cccc(F)c1)c1ccc2ccccc2c1	.	-10	-4	-2%	0%	-12%
CC(C)n1cc(/C=C2/SC(=O)N(CC(=O)N3CCCC3)C2=O)c2ccccc21	1%	-10	1	1%	0%	3%
CCOC(=O)CCCc1c[nH]c2ccccc12	1%	38	8	-9%	-2%	32%
CC1C/C(=C/c2cccn2C)C(=O)/C(=C/c2cccn2C)C1 (stereo not drawn)	-26%	49*	29*	0%	1%	0%
Cc1ccc(C2C(C(=O)c3cc4ccccc4o3)=C(O)C(=O)N2CCN2CCOCC2)o1 (stereo not drawn)	0%	54*	24*	-7%	3%	22µM*
SMILES	FBPA Giardia inh	Shiga toxin inh	CHX counter	TbPYK inhibitor	LmPK inhibitor	Sm TGR inh
O=c1cc(-c2ccccc2)[nH]n1-c1ccc([N+](=O)[O-])cc1	0%	71*	35*	0%	0%	3%
CCN(CC)CCCNC(=O)Cn1nc(C)n2c(cc3sccc32)c1=O	.	.	.	3%	.	-5%
O=C(NCCCC1CCCC1)C1CCC(=O)N(Cc2cccc(F)c2)C1 (stereo not drawn)	.	-11	4	12%	-5%	-28%
COC(=O)C1CCN(C(=O)/C=C/c2ccc(OC)cc2)CC1	-1%	93	49*	4%	-1%	-2%
O=C(CNc1ccc2c(c1)OCO2)N/N=C\c1cn(Cc2ccccc2)c2ccccc12	-17%	-5	-2	-20%	1%	?
CCOC(=O)c1ccccc1NC(=O)CN1C(=O)CC(c2ccco2)Sc2ccccc21 (stereo not drawn)	.	.	.	1%	.	-3%
O=C(CSCc1ccc(Br)cc1)NC1CC1	0%	27	23	5%	3%	.
COc1cccc(C(=O)Nc2cccc(C(C)=O)c2)c1	-1%	18*	87*	-16%	?	3%
C#CCn1c(=NC(=O)c2cc(Cl)sc2Cl)sc2cc(S(N)(=O)=O)ccc21	-4%	36	13	1%	1%	-6%
COc1ccc(-c2coc3cc(OC(C)=O)cc(OC(C)=O)c3c2=O)cc1	0%	.	.	.	.	.
CCc1ccc2c(CC(=O)NNC(=O)c3ccncc3)coc2c1	.	.	.	0%	.	7%
C/C(=N/NC(=O)c1ccc(-c2ccccc2)cc1)c1cc(O)cc(O)c1	.	9	18	2%	-4%	-16%
C/C=C/C=C\C(=O)Nc1cccc(C2=NOC3(C2)C[C@@H](C(N)=O)N(C(=O)c2cc([N+](=O)[O-])cc([N+](=O)[O-])c2)C3)c1 (stereo partly drawn)	-25%	-17	-4	-3%	5%	3.5µM*
CCC(=O)Nc1nnc(CCc2ccccc2)s1	-1%	22	13*	1%	2%	3%
CCCCCCCCCCCCCCCCC(C(=O)O)C(O)(CC(=O)O)C(=O)O (stereo not drawn)	.	.	.	2%	.	.
Cn1ccc2c(-c3ccc(C(=O)O)cc3)cc3c(c21)C1CCC3C1 (stereo not drawn)	.	.	.	2%	.	.
Oc1ccc(Cl)cc1/C=C/c1ccc2cccc(O)c2n1	-23%	61*	29*	-6%	1%	.
COC(=O)c1ccc(CSc2nc3c(cnn3-c3ccc(C)cc3)c(=O)[nH]2)o1	0%	-4	-4	4%	2%	-11%
CC(C)CCOc1ccc(C2=NNC(=O)CC2)cc1	4%	43*	26*	-8%	-8%	-15%
Cc1cccc(C(=O)NNC(=O)c2ccccc2Br)c1	-10%	17	13	-8%	-3%	3%
O=C(Nc1ccc2c(c1)OCO2)C1CCN(C(=O)c2ccc(Cl)cc2)CC1	4%	-3	1	7%	6%	6%
CC(C)NC(=O)N(Cc1ccccc1)Cc1cccs1	2%	-5	-2	5%	-8%	6%

Screening results: PubChem BioAssay, National Center for Advancing Translational Sciences (NCATS)
